Results from PubChem BioAssay (NCATS).
Results filed as inconclusive are left out. The source made the active and inactive calls. The call rests on the fitted dose curve; in most records, active means well fitted inhibition curve with a large enough effect; inconclusive means small, poorly fitted or top-dose-only effect; inactive means no such curve, though single readings can be large or run the other way.

Biological target: Furin (Homo sapiens) (UniProt P09958)
Experiment: Furin counterscreen qHTS for Zika virus inhibitors (AID 1347149); further: nearly all actives have a fitted effect of over 70% in size
In short: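 Fluorogenic cleavage of BOC-RVRR-AMC (2 microM final, Km ~15 µM) was monitored (ex 340, em 450 nm) at 37C after 15 min RT preincubation of 5 nM furin with compounds in HEPES pH 7.0 buffer with CaCl2 and Triton X-100. Percent inhibition was fitted to a 4-parameter Hill curve.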
Potency means the concentration at half of the fitted maximal effect.

Sequence of Furin (Homo sapiens) (P09958 whole entry, looked up): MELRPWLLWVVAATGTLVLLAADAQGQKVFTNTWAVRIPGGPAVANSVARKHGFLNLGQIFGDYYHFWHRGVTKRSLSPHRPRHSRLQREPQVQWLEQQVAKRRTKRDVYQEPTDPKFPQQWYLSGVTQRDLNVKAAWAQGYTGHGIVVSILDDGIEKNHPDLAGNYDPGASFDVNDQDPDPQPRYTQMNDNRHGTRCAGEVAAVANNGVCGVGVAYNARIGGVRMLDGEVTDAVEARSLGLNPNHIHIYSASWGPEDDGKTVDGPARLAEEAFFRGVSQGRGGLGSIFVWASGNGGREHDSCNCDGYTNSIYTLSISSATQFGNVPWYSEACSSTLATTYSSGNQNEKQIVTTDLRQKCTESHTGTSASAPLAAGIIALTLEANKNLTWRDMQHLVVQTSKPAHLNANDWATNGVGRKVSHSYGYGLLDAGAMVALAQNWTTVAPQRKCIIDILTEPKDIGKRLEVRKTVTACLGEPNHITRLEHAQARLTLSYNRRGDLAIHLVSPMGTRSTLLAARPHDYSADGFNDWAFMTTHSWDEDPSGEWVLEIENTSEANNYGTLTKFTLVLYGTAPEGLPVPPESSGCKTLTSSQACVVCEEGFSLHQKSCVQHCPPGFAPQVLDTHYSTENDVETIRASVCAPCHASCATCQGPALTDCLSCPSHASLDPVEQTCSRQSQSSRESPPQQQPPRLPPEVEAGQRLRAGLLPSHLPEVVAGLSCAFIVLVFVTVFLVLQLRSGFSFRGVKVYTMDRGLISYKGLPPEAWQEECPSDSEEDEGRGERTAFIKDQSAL

SMILES	Potency
O=C(Nc1ccc(S(=O)(=O)Nc2nccs2)cc1)C(c1ccccc1)c1ccccc1	inactive
COc1ccc(C(=O)n2c(C)c(Cc3cccc(O[C@@H](C)C(=O)O)c3)c3cc(OC(F)(F)F)ccc32)cc1	49.4 µM (active)
O=C(O)/C=C/c1ccc(-c2ccc(O)c(C34CC5CC(CC(C5)C3)C4)c2)cc1	44.1 µM (active)
CC(C)c1cccc2c(-c3ccccc3)cc(-c3ccc(-c4ccc(C(=O)O)cc4)[nH]3)nc12	39.3 µM (active)
